Bioassay records deposited in PubChem BioAssay by Broad Institute.
The list is not random: actives were taken first. Their share in the collection is about 2.2%.
PGC1a acetyl inh = lowers PGC1a acetylation signal in U2OS cells; actives 0.17% (n = 350,000); AlphaScreen anti-acetyl-lysine; with virally co-expressed GCN5 acetyltransferase; inhibition, % at 15.6 µM;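 active = every replicate shows inhibition of at least 40%; inconclusive = mean inhibition at least 40% but some replicate below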;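 note: 0% = neutral control wells and 100% = positive control wells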
MITF TRPM1 inh = MITF TRPM1 promoter inhibition in SK-MEL-5 cells. inhibition, % at 12.5 µM. SK-MEL-5 TRPM1 promoter luciferase, 24 h. actives 0.83% (n = 330,000);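 active = mean inhibition across replicates of 60% or more, whatever share of single replicates reaches that level; inconclusive = some that reach 60%, reason not given; inactive = mean inhibition across replicates below 60%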
LMP1 NFkB inh = reduces LMP1-driven NF-kappaB luciferase signal; inhibition, % at 12.5 µM; LMP1-induced NF-kappaB luciferase reporter cells, luminescence; AID 504558; actives 0.69% (n = 350,000); in the data active = inhibition above about 41%; inconclusive = no clear call, values can overlap the other calls;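 note: 0% = neutral control wells and 100% = reference inhibitor control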
LGR2 inh = inhibitors of bursicon-induced Drosophila LGR2 receptor cAMP signaling. HEK293 LGR2, CRE-luciferase, bursicon-stimulated, 4 h. inhibition, % at 9.99 µM. actives 0.35% (n = 380,000);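 active = drop in luminescence signal, shown as inhibition above about 50% in the replicate tests, limit read from the data, passing the limit was not always enough; inconclusive = probably only some replicates passing the limit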;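 note: agonist challenge used bursicon conditioned medium at about half maximal strength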
EWS-Fli inh = inhibitors of EWS/Fli oncoprotein transcriptional activity | A673 NR0B1-luciferase reporter, viability-normalised | inhibition, % at 12.6 µM | actives 0.67% (n = 350,000) | AID 651661;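 active = mean inhibition of at least 50% after viability correction, with every replicate also passing that limit; inconclusive = mean reaches 50% but only one of two replicates passes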;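 note: firefly luciferase signal divided by Alamar Blue viability fluorescence both relative to DMSO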
PAX8 inh HTS = inhibitors of PAX8 transcriptional activity in RMG-I cells. RMG-I TPO-luciferase reporter, SteadyGlo, 24 h. inhibition, % at 12.6 µM. actives 1.2% (n = 360,000). AID 652154;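 active = mean replicate inhibition at least 60% with every replicate also reaching 60%; inconclusive = only one of the two criteria is met; inactive = mean below 60% and not all replicates reaching 60%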;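 note: luciferase light reporting Pax8 driven TPO promoter activity; plate controls were median of neutral control wells for no effect and mitoxantrone controls for full effect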
Numbers without * were called inactive.

Screening COc1cccc(N2CCN(c3ncnc4c3[nH]c3ccc(F)cc34)CC2C)c1 (configuration not stated) returned PGC1a acetyl inh 77*, MITF TRPM1 inh 80* and LMP1 NFkB inh 70*.
Screening O=C(NCC1CC1)[C@H]1[C@H](CO)[C@H]2Cn3c(ccc(C4=CCCC4)c3=O)[C@@H]1N2C(=O)C1CC1 returned LGR2 inh 9, EWS-Fli inh -6 and PAX8 inh HTS 8.
For COc1ccccc1CNC(=O)C[C@@H]1C[C@@H]2c3cc(NC(=O)Nc4ccccc4F)ccc3O[C@@H]2[C@H](CO)O1 the results were PGC1a acetyl inh 19, LGR2 inh 2, EWS-Fli inh 9 and PAX8 inh HTS -16.
Screening CCOC(=O)c1sc(N(Cc2ccccc2)C(=O)COC(=O)c2ccc(O)cc2)nc1C returned MITF TRPM1 inh 31, LMP1 NFkB inh 53*, LGR2 inh 45 and PAX8 inh HTS 13.
For CC1=NN(c2cccc(C(=O)O)c2)C(=O)/C1=C\C=C/c1ccccc1 the results were PGC1a acetyl inh -14, LGR2 inh inconclusive, EWS-Fli inh 46 and PAX8 inh HTS 2.
For Clc1ccc(-c2nc(-c3ccncc3)no2)c(Cl)c1 the results were PGC1a acetyl inh 10, MITF TRPM1 inh -76, LMP1 NFkB inh -22, LGR2 inh -70, EWS-Fli inh -56 and PAX8 inh HTS -185.
For O=C(C#Cc1ccccc1)c1cccc([N+](=O)[O-])c1 the results were PGC1a acetyl inh 33, MITF TRPM1 inh 102*, LMP1 NFkB inh 39, LGR2 inh -7 and EWS-Fli inh 67*.
Screening C[C@H]1CCCCO[C@@H](CN(C)C(=O)Nc2ccc(C(F)(F)F)cc2)[C@@H](C)CN([C@@H](C)CO)C(=O)c2cc(NS(=O)(=O)c3cn(C)cn3)ccc2O1 returned PGC1a acetyl inh -3, LGR2 inh -2, EWS-Fli inh 28 and PAX8 inh HTS 91*.
COC(=O)C[C@@H]1CC[C@H]2[C@H](COc3ccc(NC(=O)Nc4cccc(C#N)c4)cc3C(=O)N2C)O1 was read as PGC1a acetyl inh -2, LGR2 inh 11, EWS-Fli inh 34 and PAX8 inh HTS 4.
COc1ccc(-c2cc(C(F)(F)F)nc(S(=O)(=O)CCCC(=O)Nc3cc(C)on3)n2)cc1OC was read as MITF TRPM1 inh 41, LMP1 NFkB inh -1, LGR2 inh 90*, EWS-Fli inh 5 and PAX8 inh HTS 90*.
Screening C[C@@H]1CCCCO[C@@H](CN(C)Cc2ccc(C(F)(F)F)cc2)[C@@H](C)CN([C@@H](C)CO)C(=O)c2cc(NC(=O)Cc3ccccc3)ccc2O1 returned PGC1a acetyl inh 21, LGR2 inh 2, EWS-Fli inh -9 and PAX8 inh HTS 52.
`O=C(CSc1nnc(-c2ccco2)n1-c1ccccc1)Nc1c(Cl)cc(Cl)cc1C(=O)O` gave PGC1a acetyl inh 52*, MITF TRPM1 inh -4, LMP1 NFkB inh 1, LGR2 inh 6, EWS-Fli inh -1 and PAX8 inh HTS 3.
For COc1cccc2c1C(=O)c1c(O)c3c(c(O)c1C2=O)C[C@@](O)(C(=O)CO)C[C@@H]3O[C@H]1C[C@H](N)[C@@H](O)[C@H](C)O1 the results were PGC1a acetyl inh -24, MITF TRPM1 inh 83* and LMP1 NFkB inh 76*.
Screening CCOC(=O)c1csc(NC(=O)c2ccc(OCC)cc2)n1 returned PGC1a acetyl inh -6, MITF TRPM1 inh 14, LMP1 NFkB inh 15, LGR2 inh 50, EWS-Fli inh 53* and PAX8 inh HTS 10.
Cc1onc(-c2ccccc2)c1C(=O)Nc1cc(C(F)(F)F)ccc1N1CCOCC1 was read as PGC1a acetyl inh -14, MITF TRPM1 inh 21, LMP1 NFkB inh 69* and PAX8 inh HTS 43.
`O=C(CCl)N(O)c1ccc(C=Cc2ccccc2)cc1` gave PGC1a acetyl inh 27, MITF TRPM1 inh -20, LMP1 NFkB inh 53*, LGR2 inh -64, EWS-Fli inh -28 and PAX8 inh HTS -101.
O=C(C[C@@H]1C=C[C@H](NS(=O)(=O)c2ccc(F)cc2)[C@@H](CO)O1)NCCN1CCCCC1 was read as PGC1a acetyl inh -4, LGR2 inh -10, EWS-Fli inh -5 and PAX8 inh HTS 9.
For CCN1[C@@H]2Cn3c(cccc3=O)[C@H]1[C@@H](C(=O)NC1Cc3ccccc3C1)[C@@H]2CO the results were LGR2 inh 10, EWS-Fli inh 0 and PAX8 inh HTS -9.
C[C@H]1CN([C@@H](C)CO)C(=O)c2ccccc2-c2ccccc2CO[C@H]1CN(C)Cc1cccc(C(F)(F)F)c1 was read as LGR2 inh 17, EWS-Fli inh 10 and PAX8 inh HTS 13.
Screening CCOC(=O)c1ccc(NC(=S)N2CCSC2c2ccc(OC)cc2)cc1 (configuration not stated) returned PGC1a acetyl inh -8, MITF TRPM1 inh -2, LMP1 NFkB inh 67*, LGR2 inh 7 and PAX8 inh HTS -6.
Screening C[C@H](CO)N1C[C@H](C)[C@H](CN(C)C(=O)[C@@H]2CCCN2C)OCc2ccccc2-c2c(n(C)c3ccccc23)C1=O returned PGC1a acetyl inh 2, LGR2 inh 11, EWS-Fli inh 9 and PAX8 inh HTS -3.
`COc1ccc(NC(=O)N(C)C[C@H]2Oc3cc(-c4ccc(C)cc4)ccc3S(=O)(=O)N([C@H](C)CO)C[C@H]2C)cc1` gave PGC1a acetyl inh -4, LGR2 inh -7 and EWS-Fli inh 12.
`C[C@H](O)C#Cc1cnc2c(c1)C(=O)N([C@@H](C)CO)C[C@H](C)[C@H](CN(C)C(=O)Cc1ccccn1)O2` gave PGC1a acetyl inh 6, LGR2 inh -7 and EWS-Fli inh 0.
Screening C=Cc1ncc(OC)c2c1[nH]c1ccccc12 returned PGC1a acetyl inh 40, MITF TRPM1 inh 82* and LMP1 NFkB inh -12.
Screening O=C(C[C@@H]1C[C@H]2c3cc(NC(=O)Nc4ccc(C(F)(F)F)cc4)ccc3O[C@H]2[C@H](CO)O1)NCc1ccc2c(c1)OCO2 returned PGC1a acetyl inh 2, LGR2 inh 30, EWS-Fli inh 4 and PAX8 inh HTS 52.
For O=C(O)c1ncc(-c2ccccc2)cn1 the results were MITF TRPM1 inh 4 and LMP1 NFkB inh 5.
Screening Cc1ccc(C(=O)OCn2ncc(Cl)c(Cl)c2=O)cc1 returned MITF TRPM1 inh 105* and LMP1 NFkB inh 89*.
`O=C(c1cnccn1)N1CC[C@@H]2[C@H]1c1cc(-c3ccccc3)ccc1N[C@@H]2CO` gave PGC1a acetyl inh 5, LGR2 inh -5, EWS-Fli inh -5 and PAX8 inh HTS -36.
Screening Cc1ccc(C(C)C)cc1NC(=O)Nc1ccc([N+](=O)[O-])cc1 returned MITF TRPM1 inh 34, LMP1 NFkB inh 10, LGR2 inh 19, EWS-Fli inh 36 and PAX8 inh HTS 62*.
